Source: PubChem
Hits are enriched below; roughly 1.6% of the tested compounds scored in any of these assays.
Sa RN4220 lethal – S. aureus RN4220 growth inhibition; OD600, 16 h; hit rate 0.33% among 330,000; AID 1259311; inhibition, % (no concentration beside the values); in the data active = inhibition above about 85%;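 note: plate controls were untreated cells for no effect and reference antibiotic for full effect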
Sa ugtP lethal – growth inhibition of S. aureus ugtP deletion strain | hit rate 0.54% among 330,000 | growth inhibition, % (test concentration not listed) | S. aureus RN4220 ugtP deletion, OD600 growth, 16 h; in the data active = growth inhibition above about 68%;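 note: plate controls were untreated wells for no effect and antibiotic for full effect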
RecA intein inh – inhibitors of M. tuberculosis RecA intein splicing; hit rate 0.75% among 290,000; inhibition, % (test concentration not listed); cell-free RecA intein splicing, fluorescence; AID 2221; P9WHJ3; in the data active = inhibition above about 30%;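 note: 0% = vehicle wells and 100% = reference inhibitor control wells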
Target sequence (P9WHJ3 whole entry, looked up): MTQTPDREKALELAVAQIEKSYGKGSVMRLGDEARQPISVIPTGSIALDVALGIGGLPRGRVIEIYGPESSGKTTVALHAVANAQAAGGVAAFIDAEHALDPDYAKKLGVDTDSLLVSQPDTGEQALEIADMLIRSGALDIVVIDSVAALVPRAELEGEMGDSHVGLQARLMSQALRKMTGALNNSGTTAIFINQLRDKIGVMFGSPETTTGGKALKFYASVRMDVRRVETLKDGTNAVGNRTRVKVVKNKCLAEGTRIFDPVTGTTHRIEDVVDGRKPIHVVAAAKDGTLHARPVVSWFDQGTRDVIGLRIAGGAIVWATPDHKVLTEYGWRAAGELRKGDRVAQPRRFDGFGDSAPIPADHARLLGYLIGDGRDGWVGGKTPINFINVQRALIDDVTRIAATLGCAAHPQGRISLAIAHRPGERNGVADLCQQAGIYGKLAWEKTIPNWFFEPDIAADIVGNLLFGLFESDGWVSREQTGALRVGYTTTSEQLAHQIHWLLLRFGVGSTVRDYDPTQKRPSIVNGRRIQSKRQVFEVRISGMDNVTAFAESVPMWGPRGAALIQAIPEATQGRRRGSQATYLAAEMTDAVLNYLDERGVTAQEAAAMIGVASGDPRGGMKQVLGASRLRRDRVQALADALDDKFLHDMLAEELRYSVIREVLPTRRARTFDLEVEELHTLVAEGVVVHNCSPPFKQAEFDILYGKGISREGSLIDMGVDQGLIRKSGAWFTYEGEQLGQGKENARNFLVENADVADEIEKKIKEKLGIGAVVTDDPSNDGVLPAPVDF
CCHFV vOTU inh – CCHFV vOTU protease inhibition; Pep-AMC fluorescence; inhibition, % at 11.5 µM; hit rate 0.55% among 370,000; in the data active = inhibition above about 30%; note: 0% = vehicle wells with enzyme and 100% = no enzyme wells
Mtb hypoxia rep – inhibitors of hypoxia-regulated fluorescent reporter in Mycobacterium tuberculosis; M. tuberculosis hypoxia-regulated fluorescent reporter, fluorescence; fluorescence inhibition, % (concentration not given with the values); hit rate 0.1% among 300,000; AID 1159583; in the data active = fluorescence inhibition mostly above about 23%, no sharp cut-off; inactive = mostly below about 17%
BJeLR lethal – BJeLR cell viability loss; BJeLR (HRASV12) viability, CellTiter-Glo ATP luminescence, 48 h; inhibition, % (test concentration not listed); hit rate 0.17% among 300,000; in the data active = inhibition above about 50%
An asterisk follows results filed as active; . = no result shown; ! = a repeat was not active.

SMILES	Sa RN4220 lethal	Sa ugtP lethal	RecA intein inh	CCHFV vOTU inh	Mtb hypoxia rep	BJeLR lethal
CN(C)c1ccc(/C=[N+](\[O-])C(C)(C)C=NO)cc1	3.1	-3.9	.	.	-0.3	.
CC(C)C(=O)Nc1cccc(NC(=S)NC(=O)c2ccc(Cl)cc2)c1	2.0	83.0*	-1.5	7.3	0.6	9.2
NC1=NCC(Cc2ccc(O)cc2)N1CCCCC1CCCCC1 (configuration not stated)	100.7*	100.4*	.	.	-8.0	.
NC(N)=N/N=C/c1ccc(OCc2ccc(Cl)cc2)cc1	.	.	18.5	8.5	.	-1.9
CN(C(=O)CSc1ncnc2sc3c(c12)CCC3)C1CCS(=O)(=O)C1 (configuration not stated)	1.8	1.4	.	6.5	32.1*	.
Nc1ccn(CC(=O)NC(CO)Cc2c[nH]c3ccccc23)c(=O)n1 (configuration not stated)	6.9	-0.5	.	.	10.5	.
COc1cc(/C=C/C(=O)Nc2ccc(OC)c(S(=O)(=O)N3CCOCC3)c2)ccc1OC(F)F	-12.0	86.6*	.	13.5	7.5	.
COC(=O)C1=C(c2ccccc2)CC2CCC1N2C(=O)NCc1ccc(F)cc1 (configuration not stated)	5.1	-0.7	.	.	2.0	.
O=c1c2ccccc2nc(C=Cc2cccc([N+](=O)[O-])c2)n1CCCO	5.2	-6.4	.	.	6.1	.
Cc1nc([N+](=O)[O-])c(Sc2nc3ccccc3[nH]2)n1Cc1ccccc1	2.0	4.5	37.6*	8.9	8.3	-7.4
CC(C)(C)c1cc(C(=O)NN=Cc2ccccc2O)n(-c2ccccc2)n1	67.8	99.9*	.	.	14.8	.
COc1ccccc1CN1C(CC(C)=O)c2cc(C(F)(F)F)ccc2S1(=O)=O (configuration not stated)	10.9	0.8	.	.	23.0	.
COc1cc(C(=O)NCC(=O)N/N=C/c2cccc(OC(=O)c3ccco3)c2)cc(OC)c1OC	.	.	38.7*	2.6	.	-4.3
CC(O)C1CNC(=S)N1CCc1cccc(F)c1 (configuration not stated)	4.1	1.3	.	.	-3.8	.
N#CC(c1cccc(Cl)c1)c1ccc2c(C(F)(F)F)cc(C(F)(F)F)nc2n1 (configuration not stated)	96.6*	96.8*	9.3	-2.6	.	76.0*
NC1=NCC(Cc2ccc(O)cc2)N1CCc1cccc2ccccc12 (configuration not stated)	76.3	100.4*!	.	.	-0.1	.
Cc1c(N2C(=O)/C(=C/c3ccc(N(C)C)cc3)N(C)C2=S)c(=O)n(-c2ccccc2)n1C	2.9	3.4	.	0.4	40.5*	.
CN1CCN(c2ccc(NC(=O)c3cccc(OCc4ccccc4)c3)cc2)CC1	-6.2	-1.5	0.7	7.4	.	4.3
Oc1ccc(NC(=S)N=Nc2c(O)[nH]c3ccccc23)cc1	5.3	-19.5	10.2	4.9	-6.8	-1.2
O=C1NC(=O)N(c2ccc3c(c2)OCO3)C(=O)C1=Cc1ccc(N2CCCC2)o1	6.6	6.2	.	.	40.1*	.
Cc1ccc(-c2cc3c(nn2)-c2ccccc2C3=O)cc1	45.7	48.4	12.2	25.3	0.4	20.2
CC#CCN1c2ccccc2[C@]23CC(C(=O)OC)N(C(=O)c4ccco4)C2=NC(C(=O)OC)=C(C(=O)OC)C13 (some centres not stated)	6.6	0.8	.	.	15.5	.
COCCn1c(C(=O)N2CCCC2)cc2c1CC1CN(C(=O)c3ccccc3)[C@@](Cc3ccc(F)cc3)(C(=O)OC)C21 (some centres not stated)	4.3	6.1	.	.	4.1	.
CCOP(=O)(Oc1ccccc1)c1c([N+](=O)[O-])cc(C(F)(F)F)cc1[N+](=O)[O-] (configuration not stated)	5.6	7.7	9.8	-7.0	41.8*	-14.4
Cc1occc(=O)c1OC(=O)Nc1ccc(Cl)c(Cl)c1	99.5*	98.7*	.	-2.3	-2.4	.
SMILES	Sa RN4220 lethal	Sa ugtP lethal	RecA intein inh	CCHFV vOTU inh	Mtb hypoxia rep	BJeLR lethal
C[C@@H]1CN([C@@H](C)CO)C(=O)c2cc(NC(=O)c3ccccc3)ccc2O[C@@H](C)CCCCO[C@@H]1CN(C)Cc1ccc(C(F)(F)F)cc1	.	.	.	42.3*	.	.
COc1ccc(NC(=O)/C(C#N)=C/c2ncc([N+](=O)[O-])n2C)c(OC)c1	0.9	0.5	37.2*	1.4	-13.8	-5.4
Cc1ccc(-n2ncc3c(NNC(=O)c4ccco4)ncnc32)c(C)c1	1.1	1.2	-6.4	-1.1	-1.1	-0.4
O=C(NN=Cc1cn(-c2ccccc2)nc1-c1cccnc1)c1cccnc1	-0.4	0.3	.	.	4.3	.
CC1CN(C(C)CO)C(=O)c2cccc(NS(C)(=O)=O)c2OC1CN(C)Cc1ccc(Oc2ccccc2)cc1 (configuration not stated)	4.7	5.3	.	.	7.6	.
CC(C(=O)Nc1ccc2ccccc2c1)C1C[C@@]1(C)C(NC(=O)c1cnccn1)c1ccccc1 (some centres not stated)	0.9	6.8	.	.	-1.7	.
CON=CCC(=O)c1ccc(-c2ccccc2)cc1	32.0	100.6*	.	.	2.0	.
O=C1c2cccnc2C(=O)N1CO	0.0	-5.2	-1.8	2.3	.	8.5
COc1cc(CCCN2C(=O)C(=O)NCC2Cc2ccc(O)cc2)cc(OC)c1OC (configuration not stated)	10.3	2.1	.	.	20.0	.
CC1c2cccc(O)c2C(O)=C2C(=O)C3(O)C(O)=C(C(N)=O)C(=O)C(N(C)C)C3C(O)C21 (configuration not stated)	97.5*	99.6*	.	.	.	.
CC1C(=O)OC2CC34C5CC(C(C)(C)C)[C@]36C(OC(=O)C6O)O[C@@]4(C(=O)O5)[C@]21O (some centres not stated)	4.3	-3.5	.	.	0.4	.
CC(C)(C)c1ccc(OCc2cnc(Cl)s2)cc1	2.0	74.2	8.9	13.9	39.3*	12.9
CC1CN(C(C)CO)C(=O)c2cc(NC(=O)c3ccncc3)ccc2OC1CN(C)C(=O)Nc1ccccc1 (configuration not stated)	1.6	0.4	.	.	3.6	.
CC(C)[C@H](NC(N)=O)C(=O)Nc1ccc(Oc2ccccc2)cc1	-4.8	0.7	0.6	15.2	-4.7	-0.9
CCOC(=O)c1nn(-c2ccc(OC)cc2)c(=O)c2c(N)scc12	10.7	-2.6	46.9*	17.3	17.7	0.0
